NR3A LBD binder: modulates the human NR3A ligand-binding domain; NR3A LBD differential scanning fluorimetry, Tm shift; 0% = protein alone, 100% = glycine-bound protein; Tm shift relative to glycine control, % at 25 µM; 340,000 tested, 2.5% active; AID 1259313;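 active = melting temperature shift of at least 10% of the positive control shift, at one fixed dose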
rCAG RNA binder: molecules binding r(CAG) RNA repeats. inhibition, % at 3 µM. 370,000 tested, 1.3% active. AID 651821. r(CAG) RNA repeat, TO-PRO-1 dye displacement fluorescence;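 active = inhibition above the plate cutoff, the mean of all test compounds on that plate plus 3 SD, cut at about 35% in these data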;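 also: 0% = DMSO alone and 100% = 100 µM mitoxantrone as full dye displacement; higher means more dye released from RNA so lower well fluorescence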
NadD block: blocks S. aureus nicotinate mononucleotide adenylyltransferase; purified NadD enzyme, colorimetric absorbance read-out; inhibition, % at 20 µM; 360,000 tested, 0.78% active; AID 602399; in the data active = inhibition above about 26%
FAS-TE inh: FAS thioesterase (human) inhibition; P49327; recombinant FAS-TE, OMFH fluorogenic substrate, fluorescence endpoint; inhibition, % at 15 µM; 360,000 tested, 0.67% active;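 active = compounds whose normalised, plate-corrected inhibition of enzyme fluorescence in the single-dose primary screen is 50% or more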;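 also: 0% = DMSO with enzyme and 100% = substrate without enzyme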
Target sequence (P49327 whole entry, looked up): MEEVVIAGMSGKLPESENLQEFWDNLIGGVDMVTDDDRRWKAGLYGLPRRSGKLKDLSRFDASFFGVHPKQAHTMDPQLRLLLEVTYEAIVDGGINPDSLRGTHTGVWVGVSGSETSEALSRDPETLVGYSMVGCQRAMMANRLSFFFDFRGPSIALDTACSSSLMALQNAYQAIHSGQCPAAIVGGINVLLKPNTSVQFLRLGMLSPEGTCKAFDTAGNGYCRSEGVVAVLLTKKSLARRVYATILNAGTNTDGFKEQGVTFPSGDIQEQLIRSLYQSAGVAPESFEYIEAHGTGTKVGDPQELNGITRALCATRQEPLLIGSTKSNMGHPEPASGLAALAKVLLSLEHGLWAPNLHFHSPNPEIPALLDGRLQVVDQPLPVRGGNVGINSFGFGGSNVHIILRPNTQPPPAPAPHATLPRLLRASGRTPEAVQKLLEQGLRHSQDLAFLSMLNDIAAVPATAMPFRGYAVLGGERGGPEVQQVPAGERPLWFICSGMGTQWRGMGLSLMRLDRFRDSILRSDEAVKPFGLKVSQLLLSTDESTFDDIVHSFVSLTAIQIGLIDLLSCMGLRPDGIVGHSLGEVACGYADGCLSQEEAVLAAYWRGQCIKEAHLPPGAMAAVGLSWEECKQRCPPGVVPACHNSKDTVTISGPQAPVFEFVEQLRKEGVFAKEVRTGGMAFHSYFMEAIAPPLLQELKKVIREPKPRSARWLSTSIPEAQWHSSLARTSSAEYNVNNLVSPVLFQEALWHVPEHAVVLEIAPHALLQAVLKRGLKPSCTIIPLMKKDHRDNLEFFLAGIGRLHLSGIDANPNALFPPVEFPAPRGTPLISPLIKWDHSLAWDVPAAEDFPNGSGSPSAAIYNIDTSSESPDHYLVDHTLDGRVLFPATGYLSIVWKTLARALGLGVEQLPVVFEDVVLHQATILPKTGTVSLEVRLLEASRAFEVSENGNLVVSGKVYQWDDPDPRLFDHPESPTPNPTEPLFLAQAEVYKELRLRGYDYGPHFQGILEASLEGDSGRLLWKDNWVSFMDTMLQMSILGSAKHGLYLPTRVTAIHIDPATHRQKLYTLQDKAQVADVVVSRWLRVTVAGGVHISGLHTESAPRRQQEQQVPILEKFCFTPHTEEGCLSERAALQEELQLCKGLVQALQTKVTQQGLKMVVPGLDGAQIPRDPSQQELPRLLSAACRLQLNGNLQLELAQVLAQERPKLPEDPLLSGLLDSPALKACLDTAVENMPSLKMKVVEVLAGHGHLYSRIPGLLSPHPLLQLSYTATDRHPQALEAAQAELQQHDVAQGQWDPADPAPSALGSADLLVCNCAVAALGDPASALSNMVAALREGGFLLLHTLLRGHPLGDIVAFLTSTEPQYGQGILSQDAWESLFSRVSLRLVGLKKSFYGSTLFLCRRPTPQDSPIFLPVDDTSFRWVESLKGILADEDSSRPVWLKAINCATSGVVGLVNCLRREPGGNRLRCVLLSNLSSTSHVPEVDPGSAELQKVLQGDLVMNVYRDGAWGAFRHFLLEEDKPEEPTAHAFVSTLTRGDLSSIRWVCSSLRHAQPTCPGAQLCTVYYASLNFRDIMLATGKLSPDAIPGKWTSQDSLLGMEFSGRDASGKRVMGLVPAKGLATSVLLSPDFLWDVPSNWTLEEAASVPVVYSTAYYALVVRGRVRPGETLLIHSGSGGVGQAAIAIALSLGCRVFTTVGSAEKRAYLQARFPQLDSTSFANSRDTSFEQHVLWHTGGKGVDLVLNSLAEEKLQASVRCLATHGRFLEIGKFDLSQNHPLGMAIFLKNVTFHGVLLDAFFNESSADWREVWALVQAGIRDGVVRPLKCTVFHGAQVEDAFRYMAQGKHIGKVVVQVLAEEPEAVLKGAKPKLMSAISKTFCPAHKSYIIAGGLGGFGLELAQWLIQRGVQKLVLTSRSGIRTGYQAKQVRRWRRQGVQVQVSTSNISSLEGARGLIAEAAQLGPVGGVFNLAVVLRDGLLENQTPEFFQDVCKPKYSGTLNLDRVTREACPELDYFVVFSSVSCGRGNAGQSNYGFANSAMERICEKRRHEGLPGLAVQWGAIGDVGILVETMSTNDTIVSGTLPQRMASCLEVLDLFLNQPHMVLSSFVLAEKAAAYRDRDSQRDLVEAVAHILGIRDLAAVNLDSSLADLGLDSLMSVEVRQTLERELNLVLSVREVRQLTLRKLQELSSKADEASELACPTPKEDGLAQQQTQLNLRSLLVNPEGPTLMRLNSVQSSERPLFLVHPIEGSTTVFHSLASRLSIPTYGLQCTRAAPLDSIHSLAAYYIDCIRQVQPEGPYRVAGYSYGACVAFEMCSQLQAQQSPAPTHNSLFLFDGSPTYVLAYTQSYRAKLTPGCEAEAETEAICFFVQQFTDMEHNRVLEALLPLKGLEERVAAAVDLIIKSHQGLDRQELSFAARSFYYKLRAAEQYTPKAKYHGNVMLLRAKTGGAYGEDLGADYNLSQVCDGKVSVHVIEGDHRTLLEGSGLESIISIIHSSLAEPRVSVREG
Numbers without * were called inactive; . = not tested or not shown. Hits are enriched below; roughly 4.3% of the tested compounds scored in any of these assays.

SMILES | NR3A LBD binder | rCAG RNA binder | NadD block | FAS-TE inh
O=C(Nc1ccc2oc(=O)ccc2c1)c1ccc(-c2cccc(Cl)c2)o1 | 29* | 3 | 20 | 10
O=C(NN=Cc1ccc2c(c1)OCO2)c1ccncc1 | 25* | 3 | -5 | -6
O=C(Nc1cccc(-c2csc(-c3ccccc3)n2)c1)c1cccs1 | 24* | 18 | -4 | 32
COc1ccc(NS(=O)(=O)c2ccc(NC(=O)CCNS(=O)(=O)c3ccc(C)cc3)cc2)cc1 | 10* | 20 | -4 | 14
COC(=O)C1CN(CCc2ccccc2)CCS(=O)(=O)N1Cc1ccc(OC)cc1 (centres undefined) | . | 6 | . | .
O=C(CN1CCN(C(=O)CCC(=O)N2CCC(c3ccccc3)=N2)CC1)Nc1ccc(F)cc1 | 18* | -7 | -3 | 0
CCOc1ccc(-c2c(C(=O)N/N=C/c3ccc(OC(C)C)cc3)nnn2-c2nonc2N)cc1 | 11* | 8 | 7 | 18
CCN(CC)c1ccc(C=C2C(=O)OC3(CCCC3)OC2=O)cc1 | 23* | 0 | 5 | -10
Cc1cc(N)n(-c2nc3ccccc3s2)n1 | 32* | 3 | -2 | 3
COC(=O)[C@]12C[C@H](CC(=O)NCc3ccc(OC)c(OC)c3)C(=O)N(Cc3cccc4ccccc34)C1=C[C@H](C(C)C)O[C@@H]2C1CC1 | . | 9 | . | .
CCOC(=O)C1=NOC(C(C)=O)(C(=O)NC2CCCC2)C1 (centres undefined) | . | 1 | . | .
CCCNC(=O)N1C2=NC(C(=O)OC)=C(C(=O)OC)[C@@H]3N(Cc4ccccc4)c4ccccc4[C@]23C[C@H]1CO | -1 | 3 | 0 | 80*
C=CS(=O)(=O)N(Cc1ccc(C)cc1)[C@@H](CO)C(=O)OC | . | 3 | . | .
COC(=O)C1=C(C)N(Cc2ccccc2C(F)(F)F)C(=NCc2cc(OC)c(OC)c(OC)c2)NC1c1cccc(F)c1 (centres undefined) | . | 4 | . | .
COC(=O)[C@]12C[C@H](CC(=O)NCC3CCCCC3)C(=O)N(CCC3=CCCCC3)C1=C[C@H](C(C)C)O[C@@H]2C1CC1 | . | 3 | . | .
Cc1nn(-c2ccccc2)c(C)c1/C=N/NC(=O)c1cc(-c2ccc(Cl)s2)[nH]n1 | 12* | 6 | 16 | 4
C#CCOCCOCCOCCNc1nc(N2CCOCC2)nc(N2CCN(C(=O)CCCCCCCCCCNC(=O)[C@H]([C@@H](C)CC)n3cc(CCCCN=C(N)N)nn3)CC2)n1 | -3 | 7 | 11 | -1
Cn1c(=O)c(=O)n(C)c2cc(S(=O)(=O)N3CCN(Cc4ccc5c(c4)OCO5)CC3)ccc21 | . | 9 | . | .
O=C(Nc1ccc(Cl)c(-c2nc3ccccc3[nH]2)c1)c1ccc2c(c1)OCO2 | 0 | 8 | 8 | 13
N#CCCCSc1nnc(Cc2ccc3c(c2)OCO3)o1 | 12* | -2 | 4 | 5
O=C(CN1C(=O)/C(=C\c2cccs2)SC1=S)Nc1cccc(C(=O)O)c1 | -36 | 15 | 6 | -10
CC1CCN(C2=NN3C(=N)/C(=C\c4ccc(OC(=O)c5ccco5)cc4)C(=O)N=C3S2)CC1 | -15 | 27 | 37* | 2
CCCCCCCCN1CCS(=O)(=O)N(Cc2ccc(C(F)(F)F)cc2)C(C(=O)OC)C1 (centres undefined) | . | 4 | . | .
CCc1ccc(NC(=O)C2CC(=O)Nc3ncnn32)cc1 (centres undefined) | 21* | 0 | 2 | -7
O=[N+]([O-])c1ccccc1NCc1c(O)ccc2ccccc12 | 13* | 11 | -6 | 27
SMILES | NR3A LBD binder | rCAG RNA binder | NadD block | FAS-TE inh
C[C@@]12C(=O)N(c3ccc(Cl)cc3)C(=O)N1[C@@H]1c3ccccc3OC[C@@H]1[C@H]2c1ccccc1 | 0 | 8 | -5 | 32
O=C(NCc1ccccc1Cl)c1cnccc1C(F)(F)F | 12* | -5 | -3 | -3
Cc1cc2nc(-c3ccc(SCC(=O)Nc4nccs4)nc3)[nH]c2cc1C | 0 | 1 | 20 | -12
COC(=O)[C@]12C[C@H](CC(=O)NCCCN3CCCC3=O)C(=O)N(CCC3=CCCCC3)C1=C[C@H](C1CCCC1)O[C@@H]2C | . | 2 | . | .
CCN(C(=O)CN1CCN(c2nc(-c3ccccc3)cs2)CC1)c1ccccc1C | . | 5 | . | .
COc1ccc(/C=C2\CN(Cc3ccccc3)C/C(=C\c3ccc(OC)cc3OC)C2=O)c(OC)c1 | 1 | 6 | 29* | 9
Nc1c(C(=O)Nc2ccccc2)c2nc3ccccc3nc2n1CCCN1CCOCC1 | 18* | 8 | -14 | 30
O=[N+]([O-])c1cc(Cl)ccc1NCCNc1ncc(C(F)(F)F)cc1Cl | 14* | -1 | -10 | 24
Cc1ccc(-c2nnn(CC(=O)Nc3ccc(S(=O)(=O)N4CCC(C)CC4)cc3)n2)cc1 | 55* | -4 | 11 | -4
COc1cc(/C=N/Nc2ccc(C(=O)O)cc2)ccc1O | 27* | 3 | -3 | -7
COc1ccc(/C=C2\C(=O)N(c3c(Cl)cc(Cl)cc3Cl)N=C2NC(=O)c2cccc([N+](=O)[O-])c2)cc1 | 13* | . | 84* | 20
O=C(O)CCN1C(=O)c2ccc(NC(=O)c3ccco3)cc2C1=O | -2 | 0 | -1 | -6
COc1cccc(CNS(=O)(=O)c2cc(Br)ccc2Br)c1OC | . | 3 | . | .
CCN(CC)c1ccc(C(=O)NNC(=O)CCl)cc1 | 1 | 5 | -9 | -7
CC[C@@H]1C=C(C(=O)O)[C@H](c2cccc(C)c2)N1S(=O)(=O)c1ccc(C)cc1 | -1 | 7 | -2 | -7
O=[N+]([O-])c1ccc(Sc2ccccc2)nc1 | -5 | -5 | -9 | 6
O=C(CSc1nnnn1C1CCCC1)Nc1ccc(F)cc1 | 1 | 1 | -3 | -2
Cc1ccc(N=c2ssnc2Cl)cc1 | 22* | -2 | 15 | -5
CN1C(=O)[C@@]2(O[C@H]3C=CC=CN3C3=C2C(=O)CCC3)c2cccc(Br)c21 | . | 9 | . | .
CCN1C(=O)CC2CCCC1C2 (centres undefined) | 11* | 2 | -2 | -2
COc1ccccc1-c1ccc(Nc2cccc(C(C)=O)c2)nn1 | 11* | 1 | 0 | 0
Cc1ccccc1OCc1nc2ccccc2c(=O)n1/N=C/c1cn[nH]c1-c1ccc(Br)cc1 | 26* | 3 | 19 | -10
Cc1cccc(NC(=S)/N=C(\N)Nc2nc(C)c3cc(C)ccc3n2)c1 | 20* | 24 | 17 | 36
Cc1ccc(Sc2ncccc2NC(=O)c2ccccc2Cl)cc1 | 14* | -4 | 0 | -7
COc1cccc(C(C[N+](=O)[O-])c2c(C)[nH]n(-c3ccccc3)c2=O)c1 (centres undefined) | 3 | 5 | 4 | -1
SMILES | NR3A LBD binder | rCAG RNA binder | NadD block | FAS-TE inh
COCCn1c(SCC(=O)Nc2cccc(OC)c2)nnc1-c1ccc(Cl)cc1 | -1 | -2 | -7 | -4
COc1ccc(-c2noc(C3CCCN(C(=O)Nc4ccc(Cl)cc4)C3)n2)cc1 (centres undefined) | . | 5 | . | .
O=C1[C@H]2[C@@H](c3ccc(Cl)cc3)N3C(=O)N(c4cccc(Cl)c4)C(=O)[C@@]3(Cc3ccccc3)[C@H]2C(=O)N1C1CCCCC1 | 3 | 5 | 29 | 94*
O=C(c1cc(COc2ccc(F)cc2Cl)on1)N1CCCCCCC1 | 1 | -6 | -9 | 16
COc1ccc(S(=O)(=O)Nc2ccccc2C(=O)NCc2ccco2)cc1Br | -8 | 43* | 15 | 9
Cc1ccc(-c2nn(-c3ccccc3)cc2C=C2C(=O)CC(C)(C)CC2=O)cc1 | 8 | 4 | 19 | -5
